Test [1] is described as follows: qHTS assay to identify small molecule antagonists of the estrogen related receptor (ERR) signaling pathway from Tox21 library - cell viability counter screen (AID 1224834). Further: nearly all actives have a fitted effect of over 30% in size. Further: potency means the concentration at half of the fitted maximal effect. A digest of the protocol: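 Viability readout (CellTiter-Fluor fluorescence, 30 min at 37 C) multiplexed with the ERR assay; cells treated 17.5 h at 37 C with compounds delivered in DMSO.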
(In general: In qHTS, concentration-response curves come from the screen itself.)

Test [2] deals with Luciferin 4-monooxygenase (Photinus pyralis) (UniProt P08659). The test can be described thus: qHTS assay to identify small molecule inhibitors of firefly luciferase (AID 1224835). Further: nearly all actives have a fitted effect of over 25% in size. Put shortly:
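Biochemical qHTS: compounds run as interplate titrations against purified firefly enzyme, with D-luciferin and ATP each at its KM concentration. Light output recorded by CCD imaging.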

The nature of test [3]: qHTS assay to identify small molecule agonists of the constitutive androstane receptor (CAR) signaling pathway - cell viability counter screen (AID 1224836). Further: nearly all actives have a fitted effect of over 45% in size. Put shortly:
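HepG2 cells stably carrying hCAR and a CYP2B6-2.2kb reporter; 15-concentration compounds plus PK11195 (final 0.75 uM), 23 hr at 37 C/5% CO2. Viability read by CellTiter-Fluor fluorescence.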

Test [4] can be described thus: qHTS assay to identify small molecule antagonists of the constitutive androstane receptor (CAR) signaling pathway - cell viability counter screen (AID 1224837). Further: nearly all actives have a fitted effect of over 45% in size. Put shortly: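 Fluorescence from CellTiter-Fluor served as the viability signal. Human hepatoma HepG2 cells stably bearing hCAR and CYP2B6-2.2kb received compound plus CITCO (50 nM final) for 23 hr.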
Test [5] addresses Nuclear receptor subfamily 1 group I member 3 (Homo sapiens) (UniProt Q14994). The test is described as follows: qHTS assay to identify small molecule antagonists of the constitutive androstane receptor (CAR) signaling pathway (AID 1224838).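 Further: HepG2 cells stably expressing hCAR with CYP2B6 luciferase reporter stimulated by CITCO; nearly all actives have a fitted effect of over 40% in size.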 Put shortly: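 Quantitative HTS in double-stable HepG2-CYP2B6-hCAR cells. After 4 h plating, cells get compound (15 concentrations) and CITCO at 50 nM final, incubate 24 h at 37 C, then ONE-Glo luminescence is read.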

Test [6] is described as follows: qHTS assay to identify small molecule antagonists of the estrogen related receptor signaling pathway with the pleiotropic PPARgamma coactivator (PGC) from Tox21 10K library - cell viability counter screen (AID 1224840; active means well fitted cell-killing curve with a large enough effect in the repeat runs, not every such curve was filed as active; further: nearly all actives have a fitted effect of over 40% in size). Put shortly:
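Compounds in DMSO, alongside positive and negative controls, were pinned onto PGC/ERR cells (2,000 per well). Exposure lasted 17.5 hours at 37 C, followed by a 30-minute CellTiter-Fluor incubation and fluorescence reading.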

In test [7] the target is Thyrotropin receptor (Homo sapiens) (UniProt P16473). The test is described as follows: qHTS assay to identify small molecule agonists of the thyroid stimulating hormone receptor (TSHR) signaling pathway (AID 1224843; calls by dose curve; further: nearly all actives have a fitted effect of over 45% in size). A digest of the protocol:
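Steps: seed 800 TSHR-HEK293 cells per well; add test compound and hold 30 min at ambient temperature; dispense cAMP-d2 then anti-cAMP cryptate; incubate 1 h at ambient; measure fluorescence intensity.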

Test [8] is described as follows: qHTS assay to identify small molecule agonists of the hypoxia (HIF-1) signaling pathway - cell viability counter screen (AID 1224844; calls by dose curve; further: nearly all actives have a fitted effect of over 50% in size; further: potency means the concentration at half of the fitted maximal effect). A digest of the protocol:
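Luminescent ATP content (CellTiter-Glo, 30 min, room temperature) served as the viability measure in HRE-bla ME-180 cells exposed to compounds for 17 hrs in low-serum medium (0.5% dialyzed FBS).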

A short description of test [9]: qHTS assay to identify small molecule agonists of H2AX (AID 1224845; active means well fitted activation curve with a large enough effect in the signal ratio in the repeat runs, not every such curve was filed as active; the % refers to the signal ratio). Put shortly:
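Wild-type CHO-K1 cells, plated overnight, exposed 3hr at 37C to 15 concentrations (0.76% DMSO final). Lysed, then HTRF anti-pH2AX (S139) cryptate and anti-H2AX-d2 antibodies, 24 hr room temperature; 665/620 nm emission read.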

Test [10] can be described thus: qHTS assay to identify small molecule agonists of the hypoxia (HIF-1) signaling pathway (AID 1224846; active means well fitted activation curve with a large enough effect in the signal ratio in the repeat runs, not every such curve was filed as active; the % refers to the signal ratio). A digest of the protocol: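 Measured by blue/green FRET after loading CCF4-AM: beta-lactamase expressed from a hypoxia response element in ME-180 cells. Test agents were delivered in DMSO and left 17 hrs; cells had been plated 5 hrs earlier in low-serum (0.5% dialyzed FBS) medium.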

The nature of test [11]: qHTS assay to identify small molecule agonists of H2AX - cell viability counter screen (AID 1224847; calls by dose curve; further: top concentration of the series differs between compounds; nearly all actives have a fitted effect of over 30% in size). A digest of the protocol:
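CHO-K1 cells plated overnight at 37C, then exposed 3 h at 37C to compounds at 15 concentrations (0.76% DMSO final). Viability by CellTiter-Glo luminescence after 30 min at room temperature.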

Test [12] is described as follows: qHTS RealTime-Glo MT Cell Viability Assay in HEK293 cells - 32 hour (AID 1224868). Further: nearly all actives have a fitted effect of over 50% in size. Further: potency means the concentration at half of the fitted maximal effect. A digest of the protocol:
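Viability tracked continuously by luminescence as live cells reduce a prosubstrate for NanoLuc; HEK293 cells preincubated 5 h, compound-treated at 37 C, and read at 0, 8, 16, 24, 32 and 40 h.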

Test [13] in a line: A CellTox Green Cytotoxicity Assay to monitor cytotoxicity in HEK293 cells - 0 hour (AID 1224869). Further: nearly all actives have a fitted effect of over 50% in size. A digest of the protocol:
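Each value comes from one timepoint of a single continuous run in which HEK293 cells with CellTox Green were exposed to compound for up to 40 h at 37 C, dye fluorescence rising with cell death.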

Test [14] in a line: qHTS RealTime-Glo MT Cell Viability Assay in HepG2 cells - 40 hour (AID 1224870). Further: nearly all actives have a fitted effect of over 50% in size. Further: potency means the concentration at half of the fitted maximal effect. A digest of the protocol: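 HepG2 cells (600/well) mixed with RealTime-Glo MT reagent, settled 5 h at 37 C/5% CO2 before compound addition. Nonlytic NanoLuc luminescence from viable-cell prosubstrate reduction read repeatedly during 40 h treatment at 37 C.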
Test [15] can be described thus: qHTS RealTime-Glo MT Cell Viability Assay in HepG2 cells - 24 hour (AID 1224867). Further: nearly all actives have a fitted effect of over 50% in size. A digest of the protocol: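 Viability was tracked continuously by NanoLuc luminescence from prosubstrate reduced by living HepG2 cells, at successive time points over 40 h of compound exposure. Cells with reagent were preincubated 5 h at 37 °C before compound addition.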
Test [16] is described as follows: qHTS assay to identify small molecule antagonists of the estrogen related receptor signaling pathway with the pleiotropic PPARgamma coactivator (PGC) from Tox21 10K library (AID 1224841; call rule not given here). Put shortly:
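Compound exposure ran 18 hours at 37 C in PGC/ERR cells (2,000/well) that had first rested 6 hours in a 37 C/5% CO2 incubator. Luciferase activity was then detected with One-Glo after a 30-minute room-temperature step.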

The nature of test [17]: qHTS assay to identify small molecule agonists of the estrogen related receptor signaling pathway with the pleiotropic PPARgamma coactivator (PGC) from Tox21 10K library (AID 1224842). Further: nearly all actives have a fitted effect of over 15% in size. A digest of the protocol: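 PGC/ERR reporter cell line, 2,000 cells per well, incubated 6 h at 37 C before 23 nL compound in DMSO was added. After 18 h at 37 C, One-Glo luminescence read following 30 min at room temperature.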

Test [18] in a line: qHTS assay to identify small molecule antagonists of the estrogen related receptor (ERR) signaling pathway from Tox21 library (AID 1224848). Further: nearly all actives have a fitted effect of over 50% in size. A digest of the protocol: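 Luminescent reporter read-out (ONE-Glo) from NTP's ERR cell line after 18 h treatment at 37 C with DMSO-dissolved Tox21 compounds; cells pre-plated 6 h beforehand at 2,000 per well.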
The nature of test [19]: qHTS assay to identify small molecule agonists of the estrogen related receptor (ERR) signaling pathway from Tox21 library (AID 1224849; calls by dose curve; further: nearly all actives have a fitted effect of over 15% in size). The conditions noted are these: ERR reporter cell line, ONE-Glo luciferase, 18 h; at 42.5 µM (top of the series). Put shortly:
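We plated ERR reporter cells, waited 6 h, added compounds in DMSO by pin tool and incubated them 18 h at 37 C. ONE-Glo was then added and luminescence read after 30 min.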

“And” between values parts separate entries of the source, which are not always exact repeats. Equal entries are not always repeated. Records with an inconclusive call do not appear. Some compounds were tested as several samples or in several runs, with calls that do not always agree. The source made the active and inactive calls. Unless noted, the call rests on the fitted dose curve; in most records, active means well fitted curve in the direction sought with a large enough effect in the repeat runs; inconclusive means weak or mixed curves; inactive means no such curve, though single readings can be large; an effect the other way counts as inactive or inconclusive.
On the % scale 0 is the no-effect control and ±100 the full control effect.

Thyrotropin receptor (Homo sapiens), sequence (P16473 whole entry, looked up): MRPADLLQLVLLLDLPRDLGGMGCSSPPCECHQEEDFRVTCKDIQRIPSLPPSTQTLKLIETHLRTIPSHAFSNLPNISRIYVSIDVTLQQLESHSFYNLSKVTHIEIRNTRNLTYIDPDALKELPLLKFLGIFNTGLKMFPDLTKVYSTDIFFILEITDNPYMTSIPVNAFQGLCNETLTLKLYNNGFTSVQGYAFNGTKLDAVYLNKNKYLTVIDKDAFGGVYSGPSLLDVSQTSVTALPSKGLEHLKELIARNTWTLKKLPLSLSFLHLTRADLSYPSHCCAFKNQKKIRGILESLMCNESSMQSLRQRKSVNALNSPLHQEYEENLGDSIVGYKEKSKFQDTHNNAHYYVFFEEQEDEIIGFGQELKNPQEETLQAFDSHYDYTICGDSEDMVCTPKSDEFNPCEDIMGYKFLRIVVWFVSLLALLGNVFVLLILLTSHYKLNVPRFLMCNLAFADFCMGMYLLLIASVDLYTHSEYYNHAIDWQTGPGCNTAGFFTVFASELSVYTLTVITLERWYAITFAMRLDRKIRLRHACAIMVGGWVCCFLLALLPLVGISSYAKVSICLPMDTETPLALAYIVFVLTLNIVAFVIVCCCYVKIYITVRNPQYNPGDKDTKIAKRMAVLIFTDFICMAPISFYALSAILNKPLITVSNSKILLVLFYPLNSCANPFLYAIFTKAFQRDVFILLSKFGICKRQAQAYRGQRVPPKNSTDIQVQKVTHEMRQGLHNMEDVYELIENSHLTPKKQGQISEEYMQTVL
Luciferin 4-monooxygenase (Photinus pyralis), sequence (P08659 whole entry, looked up): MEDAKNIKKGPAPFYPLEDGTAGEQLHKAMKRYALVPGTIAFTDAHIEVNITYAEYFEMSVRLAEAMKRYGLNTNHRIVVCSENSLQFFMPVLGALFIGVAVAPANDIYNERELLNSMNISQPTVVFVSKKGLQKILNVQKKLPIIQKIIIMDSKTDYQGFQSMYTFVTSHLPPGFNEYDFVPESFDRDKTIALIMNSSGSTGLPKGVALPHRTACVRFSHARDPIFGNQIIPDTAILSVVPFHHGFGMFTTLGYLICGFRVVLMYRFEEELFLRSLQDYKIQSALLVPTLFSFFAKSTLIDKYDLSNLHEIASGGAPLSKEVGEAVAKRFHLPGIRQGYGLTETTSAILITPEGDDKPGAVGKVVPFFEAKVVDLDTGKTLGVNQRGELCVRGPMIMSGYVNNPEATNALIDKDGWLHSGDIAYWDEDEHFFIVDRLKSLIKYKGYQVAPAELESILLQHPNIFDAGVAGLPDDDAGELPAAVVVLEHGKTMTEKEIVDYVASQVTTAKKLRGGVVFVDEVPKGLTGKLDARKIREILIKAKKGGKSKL
Nuclear receptor subfamily 1 group I member 3 (Homo sapiens), sequence (Q14994 whole entry, looked up): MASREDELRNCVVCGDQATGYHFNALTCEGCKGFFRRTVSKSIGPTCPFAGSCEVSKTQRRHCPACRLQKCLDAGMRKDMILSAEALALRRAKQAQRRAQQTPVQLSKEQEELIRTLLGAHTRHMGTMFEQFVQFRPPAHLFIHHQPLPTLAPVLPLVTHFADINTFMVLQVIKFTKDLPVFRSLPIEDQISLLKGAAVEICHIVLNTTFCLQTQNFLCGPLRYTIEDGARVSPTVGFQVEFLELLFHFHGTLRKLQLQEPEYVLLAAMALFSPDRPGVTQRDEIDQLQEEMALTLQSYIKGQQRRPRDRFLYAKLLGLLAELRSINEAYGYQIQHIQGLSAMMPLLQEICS

Consider `OC[P+](CO)(CO)CO`, for which the Potency entry in [1], in [2], in test [3], in test [4], in test [5] and in test [6] was “inactive” in each case. The Potency entry in test [7], in [9], in test [11], in test [12], in [13] and in test [14] was “inactive” each time. The Potency in test [8] was 44.2 µM (active) and inactive. Besides, the result in test [10] was inactive.
In the case of `Cc1ccc(N)c(C)c1`, the Potency entry in test [1], in test [2], in [3], in test [4], in test [6] and in [9] was “inactive” throughout. Besides, the Potency entry in test [11], in test [15], in [12] and in test [14] was “inactive” each time. The call in [10] was inactive.
As for `O=C(O)C(Cl)(Cl)Br`, the Potency result in [1], in test [2], in test [3], in test [4], in test [5] and in [6] was “inactive” in each case. The Potency result in [7], in test [8], in [9], in test [11], in [12] and in test [13] was “inactive” throughout. For the same molecule, in test [14], the Potency entry was “inactive”. For the same molecule, the result in [10] was inactive.
For the molecule `C[N+](C)(C)CC1CO1` (stereo not drawn), the Potency entry in test [1], in [2], in [3], in test [4], in [6] and in [7] was “inactive” in each case. For the same molecule, the Potency result in test [8], in test [9], in [11], in [12], in test [13] and in [14] was “inactive” in each case. Also, the outcome in test [10] was inactive.
Take `CC(CC(C(N)=O)(c1ccccc1)c1ccccc1)N(C)C` (stereo not drawn): the Potency result in [1], in test [2], in [3], in test [4], in test [7] and in test [8] was “inactive” each time. In addition, the Potency result in test [9], in test [11], in [15], in [12], in test [13] and in [14] was “inactive” throughout. Moreover, in test [10], the molecule was called inactive.
Turning to `CC(C)(c1ccccc1)c1cc(-n2nc3ccccc3n2)c(O)c(C(C)(C)c2ccccc2)c1`, the Potency result in test [1], in test [2], in test [3], in test [4], in test [5] and in test [6] was “inactive” in each case. For the same molecule, the Potency entry in test [8], in test [9], in [11], in test [12], in test [13] and in test [14] was “inactive” each time. In test [10], the molecule was called inactive.
Regarding `C[N+](C)(C)CCOC(=O)C(O)(c1ccccc1)c1ccccc1`, the Potency result in test [1], in test [2], in [3], in test [4], in test [6] and in test [8] was “inactive” in each case. Besides, the Potency entry in test [9], in test [11], in [15], in test [12] and in [13] was “inactive” in each case. Further, the molecule was classed as inactive in [10]. Besides, the Potency in test [14] is 23.9 µM (active).
In the case of `CCOC(C(=O)OCCN(C)C)(c1ccccc1)c1ccccc1`, the Potency entry in test [1], in [2], in [3], in test [4], in test [5] and in test [16] was “inactive” throughout. For the same molecule, the Potency entry in [17], in [9], in test [11], in [18], in test [12] and in test [13] was “inactive” throughout. Besides, in test [14], the Potency result is “inactive”. The result in [10] was inactive. Moreover, in test [19], the activity change, positive = activation is -1.78% (inactive).
Regarding `OCC1CO1` (stereo not drawn), the Potency entry in test [1], in test [2], in test [3], in test [4], in test [6] and in test [9] was “inactive” in each case. Moreover, the Potency entry in test [11], in [12], in test [13] and in [14] was “inactive” in each case. The outcome in [10] was inactive.
As for `FC(F)OC(F)(F)C(F)Cl` (stereo not drawn), the Potency result in [1], in test [2], in [3], in test [4], in test [5] and in [7] was “inactive” in each case. Besides, the Potency result in [9], in [11], in test [15], in test [12], in test [13] and in test [14] was “inactive” throughout. Besides, the outcome in test [10] was inactive.
As to `CN1CC[C@]23c4c5ccc(O)c4O[C@H]2[C@@H](O)CC[C@H]3[C@H]1C5`, the Potency entry in test [1], in test [2], in test [3], in test [4], in test [5] and in [6] was “inactive” each time. Also, the Potency result in test [8], in [9], in [11], in test [15], in [12] and in test [13] was “inactive” throughout. The Potency entry in test [14] was “inactive”. The molecule was called inactive in test [10].
Take `O=C(O)c1ccc(=O)[nH]c1`: the activity change, positive = activation in test [19] is 5.02% (inactive).
For the molecule `CC(C)(C)NCC(O)c1ccccc1Cl` (stereo not drawn), the activity change, positive = activation in test [19] was 4.93% (inactive).
In the case of `O=P(OCC(Br)CBr)(OCC(Br)CBr)OCC(Br)CBr` (stereo not drawn), the Potency in test [1] is 49.2 µM (active) and 51.7 µM (active); in test [12], 27.9 µM (active). In addition, the Potency entry in test [5], in test [9], in [15], in test [13] and in test [14] was “inactive” each time.
In the case of `CC(=O)OC(c1ccccc1)C(Cl)(Cl)Cl` (stereo not drawn), the Potency result in [1], in [4], in [7], in test [8], in test [9] and in test [15] was “inactive” each time. In addition, the Potency result in test [12], in test [13] and in test [14] was “inactive” each time. For the same molecule, the molecule was classed as inactive in [10].

The values are drawn from PubChem BioAssay (Tox21).
